Assay outcomes: PubChem BioAssay, several laboratories
S1P2 ag: activates the human S1P2 receptor; hit rate 0.46% among 97,000; S1P2-expressing cell line, agonist reporter read-out; O95136; activation, % at 4.5 µM; in the data active means activation above about 16%;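 further: 0% = vehicle low control and 100% = maximal reference agonist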
Phagocyt inh: macrophage phagocytosis inhibition; J774A.1 macrophage IgG-bead phagocytosis, imaging; inhibition, % at 5 µM; hit rate 0.07% among 110,000;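 active means inhibition above the mean of the plate negative controls plus 5 SD, cut at about 13% in these data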;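 further: phagocytic index as fraction of beads internalized from green versus red external bead signal; plate controls were DMSO negative control for no effect and cytochalasin-D positive control for full effect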
GALR2 agonist: GALR2 (human) receptor agonism. AID 803. O43603. hit rate 0.48% among 140,000. GALR2-expressing cells, agonist activation read-out. activation, % (concentration not given with the values); in the data active means activation above about 5%, passing the limit was not always enough;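 further: 0% = vehicle buffer wells and 100% = reference agonist at full effect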
Target sequence (O43603 whole entry, looked up): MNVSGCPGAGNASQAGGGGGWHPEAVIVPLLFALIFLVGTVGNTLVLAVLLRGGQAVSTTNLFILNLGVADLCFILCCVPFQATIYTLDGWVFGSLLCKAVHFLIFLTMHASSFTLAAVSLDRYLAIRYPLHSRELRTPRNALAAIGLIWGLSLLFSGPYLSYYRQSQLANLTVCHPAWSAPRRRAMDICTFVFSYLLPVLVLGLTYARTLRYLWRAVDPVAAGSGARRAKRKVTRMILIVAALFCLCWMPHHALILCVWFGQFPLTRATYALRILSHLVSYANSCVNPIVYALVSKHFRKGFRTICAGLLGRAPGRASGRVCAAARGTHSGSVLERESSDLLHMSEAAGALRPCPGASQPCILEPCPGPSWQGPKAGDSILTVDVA
GALR2 antag: blocks the human galanin receptor 2 | GALR2-expressing cells, antagonist mode | inhibition, % at 4 µM | hit rate 0.39% among 140,000 | AID 828; in the data active means inhibition above about 27%;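 further: cells stimulated with galanin 1-16 at roughly its EC80; 0% = agonist challenge control and 100% = basal control without agonist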
S1P2 blocker: S1P2 (human) receptor antagonism; AID 736; inhibition, % at 5 µM; O95136; hit rate 0.21% among 97,000; cell-based S1P2 antagonist assay, inhibition at 5 uM; in the data active means inhibition above about 45%;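 further: CRE beta-lactamase reporter cells expressing human S1P2 stimulated with S1P; 0% = agonist at EC80 alone and 100% = agonist plus reference antagonist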
GALR2 agon conf: confirmation of human galanin receptor 2 (GALR2) agonists. shares compounds with GALR2 agonist. GALR2-expressing cells, agonist activation. activation, % at 5.6 µM. hit rate 10% among 460; in the data active means activation above about 8.4%;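 further: 0% = buffer-only vehicle wells and 100% = full reference agonist response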
BLA activ ctr: counter-screen for GALR2 agonists: beta-lactamase reporter activators. shares compounds with GALR2 agonist. CHO NFAT-bla reporter, beta-lactamase FRET activation. activation, % at 5.6 µM. hit rate 10% among 460. AID 865;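 active means activation above the screen-wide mean activation plus 3 SD, cut at about 8% in these data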;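 further: 0% = DMSO with PBS wells and 100% = thapsigargin positive control wells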
* = called active by the depositor; [ ] = remark or other dose. A selection: hits, their analogues and other compounds. The true share with any hit is near 1.3%.

`Cc1ccc(N=C2SC(C(=O)Nc3ccc(OC(F)(F)F)cc3)C(N)=C2C(=O)Nc2c(C)cc(C)cc2C)cc1` (configuration not stated) gave Phagocyt inh 1.1, GALR2 agonist -0.1 and GALR2 antag -5.5.
`COc1ccc(N(CC(=O)NCc2cccs2)S(=O)(=O)c2c(C)nn(C)c2C)cc1` gave S1P2 ag -2.1, Phagocyt inh 0.4, GALR2 agonist 17.2*, GALR2 antag -3.8, S1P2 blocker -16.4, GALR2 agon conf -0.5 and BLA activ ctr -1.3.
For Cn1c(C(C)(O)C(O)c2ccccc2)nc2ccccc21 (configuration not stated) the results were Phagocyt inh -4.7, GALR2 agonist -0.8 and GALR2 antag 8.2.
For O=C(CCC(=O)N/N=C/c1ccccc1O)NCc1ccccc1 the results were Phagocyt inh 0.1, GALR2 agonist -1.2 and GALR2 antag 4.1.
For COc1cccc(/C=N/Nc2snc(SC)c2C#N)c1 the results were S1P2 ag -9.2, GALR2 agonist -1.3, GALR2 antag 13.8 and S1P2 blocker 1.1.
Screening O=C(c1ccccc1)c1cc2ccc(O)cc2oc1=O returned S1P2 ag 0.0, GALR2 agonist -0.7, GALR2 antag 2.9 and S1P2 blocker 12.5.
Screening CCC(Sc1nc2cc(OC)c(OC)cc2c(=O)n1Cc1ccco1)C(=O)NCCOC (configuration not stated) returned S1P2 ag 17.8*, Phagocyt inh -2.3, GALR2 agonist 1.0, GALR2 antag 2.6 and S1P2 blocker -47.7.
For O=C(c1ccco1)N1CCN(C(=O)c2cc3c(=O)oc4ccccc4c3s2)CC1 the results were S1P2 ag -5.2, Phagocyt inh -0.3, GALR2 agonist 30.2*, GALR2 antag 1.4, S1P2 blocker -8.3, GALR2 agon conf -0.5 and BLA activ ctr -1.2.
`CCc1cccc2sc(NC(=O)c3ccc(N4C(=O)CCC4=O)cc3)nc12` gave GALR2 agonist -0.2 and GALR2 antag 4.4.
`Cc1ccc2nc(/C(C#N)=C\c3ccc([N+](=O)[O-])o3)[nH]c2c1` gave S1P2 ag -7.0, Phagocyt inh 33.4*[fluoresces], GALR2 agonist -1.9, GALR2 antag 21.9 and S1P2 blocker 31.9.
CC1Nc2nc(NC(=O)C(C)(C)C)[nH]c(=O)c2N(C)C1C (configuration not stated) was read as Phagocyt inh -6.8, GALR2 agonist 0.9 and GALR2 antag 4.2.
For CCCOc1ccccc1Nc1nnc(C)c(=O)[nH]1 the results were S1P2 ag -4.6, Phagocyt inh 1.2, GALR2 agonist -3.3, GALR2 antag 0.2 and S1P2 blocker 9.3.
`COCCN1C=C(C(=O)OC)C(c2ccccc2C(F)(F)F)C(C(=O)OC)=C1` gave S1P2 ag 11.1, Phagocyt inh 4.0, GALR2 agonist 17.6*, GALR2 antag -2.2, S1P2 blocker -14.8, GALR2 agon conf 1.6 and BLA activ ctr 6.3.
For Cc1ccc(-c2nc(NC(=O)CSc3cc(C)c4ccccc4n3)ns2)cc1 the results were GALR2 agonist -1.4 and GALR2 antag 6.7.
CCOC(=O)c1c(C)n(C)c2cc(-c3ccc(C)cc3)c(O)cc12 was read as Phagocyt inh -6.0, GALR2 agonist 5.3* and GALR2 antag -9.3.
Screening O=C(/C=C/c1ccc(Cl)c([N+](=O)[O-])c1)Nc1cccc(NC(=O)c2ccco2)c1 returned Phagocyt inh 5.8, GALR2 agonist -2.0 and GALR2 antag 6.2.
O=C(NCc1cccs1)C1CCCN(c2nc3ccccc3o2)C1 (configuration not stated) was read as S1P2 ag -4.5, GALR2 agonist -0.8, GALR2 antag 19.3 and S1P2 blocker 10.2.
CCNc1nc(NCC)n2c(SCc3nc4ccccc4c(=O)[nH]3)nnc2n1 was read as S1P2 ag 43.2*, Phagocyt inh -1.3, GALR2 agonist -1.0, GALR2 antag 3.5 and S1P2 blocker -49.0.
